# Hit rate of the full screen: of about 310,000 compounds, about 14,000 (4.5%) showed an effect of 50% or more. Effects have a minus sign here. This excerpt belongs to a sample that is enriched for strong results.
# Biological target: human ether-à-go-go-related gene (hERG) potassium channel (human, UniProt Q12809)
# Experiment: primary screen, population patch clamp on CHO cells stably expressing hERG; higher = less effect of the substance
# 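Also: peak tail current of the secondary pulse compared with the same well before compound.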
# Chain of human ether-à-go-go-related gene (hERG) potassium channel (Q12809 whole entry, looked up): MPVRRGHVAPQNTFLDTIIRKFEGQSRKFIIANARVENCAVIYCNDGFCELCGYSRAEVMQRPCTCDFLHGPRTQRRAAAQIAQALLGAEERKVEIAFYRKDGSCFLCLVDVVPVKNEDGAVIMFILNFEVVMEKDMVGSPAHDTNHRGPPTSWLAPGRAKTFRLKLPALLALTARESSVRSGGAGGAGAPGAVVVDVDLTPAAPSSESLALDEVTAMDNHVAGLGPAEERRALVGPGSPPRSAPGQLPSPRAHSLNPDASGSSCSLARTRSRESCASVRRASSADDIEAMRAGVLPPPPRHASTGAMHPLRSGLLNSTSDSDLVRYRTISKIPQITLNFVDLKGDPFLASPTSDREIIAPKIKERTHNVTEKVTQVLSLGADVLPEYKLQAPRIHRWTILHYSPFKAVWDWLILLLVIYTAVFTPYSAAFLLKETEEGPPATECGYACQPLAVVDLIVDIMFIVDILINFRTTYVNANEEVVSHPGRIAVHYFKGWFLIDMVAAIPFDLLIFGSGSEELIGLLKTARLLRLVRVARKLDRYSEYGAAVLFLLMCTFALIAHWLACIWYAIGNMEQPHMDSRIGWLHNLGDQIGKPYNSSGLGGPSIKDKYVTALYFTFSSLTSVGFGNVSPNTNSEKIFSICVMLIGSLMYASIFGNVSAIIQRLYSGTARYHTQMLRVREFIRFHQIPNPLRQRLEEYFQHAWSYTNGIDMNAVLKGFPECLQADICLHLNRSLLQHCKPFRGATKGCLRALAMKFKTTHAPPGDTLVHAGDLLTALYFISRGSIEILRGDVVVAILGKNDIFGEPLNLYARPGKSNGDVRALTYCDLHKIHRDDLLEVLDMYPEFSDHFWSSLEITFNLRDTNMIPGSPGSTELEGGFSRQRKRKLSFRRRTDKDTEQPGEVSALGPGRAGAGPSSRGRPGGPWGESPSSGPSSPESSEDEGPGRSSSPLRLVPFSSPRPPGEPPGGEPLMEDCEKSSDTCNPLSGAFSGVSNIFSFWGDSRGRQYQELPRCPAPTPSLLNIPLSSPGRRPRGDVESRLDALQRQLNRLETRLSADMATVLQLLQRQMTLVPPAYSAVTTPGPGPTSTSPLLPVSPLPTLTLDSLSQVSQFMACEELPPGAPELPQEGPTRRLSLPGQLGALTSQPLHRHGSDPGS
row,SMILES,"hERG current change (%, negative = inhibition) at 10uM"
1,O=C(O)c1ccc(NS(=O)(=O)c2ccc3c(c2)C(=O)c2ccccc2C3=O)cc1,18.5%
2,CC(C(=O)Nc1ccc(Cl)cc1)N(C)Cc1cccs1 (stereo not drawn),-15%
3,Cc1sc2nc(CN3CCCCC3)nc(Cl)c2c1C,-24.5%
4,Cc1cccc(C(=O)OCC(=O)c2ccc(CC(=O)N3CCOCC3)s2)c1C,-52.4%
5,OCCCc1nc2n(n1)C(c1ccccc1Cl)C=C(c1cccs1)N2 (stereo not drawn),-5.71%
6,CCN(CC(=O)NCc1ccc(F)cc1)C(=O)CN1CCN(c2ccccc2OC)CC1,-61.4%
7,Cc1cc(/C=C2\SC(=Nc3ccc(N4CCOCC4)cc3)N(C)C2=O)c(C)n1-c1cccnc1,11.3%
8,COc1ccccc1CNC(=O)C1=C(C)C(=O)OC12CCC(C)CC2 (stereo not drawn),-2.21%
9,O=C(c1cccs1)N1CCC(c2nc3ccccc3s2)CC1,-57.2%
10,CCN1CCN(CCCNC(=O)c2cc3cc4ccc(OC)cc4nc3o2)CC1,-17.1%
11,CC1CCCN1CC#CC(O)(c1ccccc1)c1ccccc1.Cl (stereo not drawn),-60.7%
12,CCOC(=O)c1cnc2c(CC)cccc2c1NCCN1CCOCC1,-44.4%
13,C/C=C/C1=CC(=O)C[C@H](c2ccc(Cl)cc2)C1,-63.9%
14,CCN1CCN(c2ccc(S(=O)(=O)N3CCOCC3)cc2NC(=O)c2ccccc2OC(F)F)CC1,-42.5%
15,CC1CC(C)CN(C(=O)c2ccccc2Nc2ccc(SC(F)F)cc2)C1 (stereo not drawn),0.904%
16,CC(=O)CCC(=O)N1CCCC(N2CCN(c3cccc(Cl)c3)CC2)C1 (stereo not drawn),-2.63%
17,COc1ccc(-c2cn(Cc3cccc(OC)c3)nn2)cc1,-0.524%
18,COc1cccc(NC(=O)CN2C(=O)COc3ccc(S(=O)(=O)N4CCOCC4)cc32)c1,15.6%
19,O=C(NC(Cc1c[nH]c2ccccc12)C(=O)N/N=C/c1ccc(Br)cc1)c1cccs1 (stereo not drawn),8.02%
20,CCOc1cc(C2NC(=O)NC(C)=C2C(C)=O)cc(Cl)c1OCC(=O)O (stereo not drawn),5.35%
21,Cc1ccc(S(=O)(=O)c2nc(S(C)(=O)=O)sc2N2CCC3(CC2)OCCO3)cc1,-34.3%

row,SMILES,"hERG current change (%, negative = inhibition) at 10uM"
1,CCOC(=O)C(c1ccccc1)N1CCN(c2ccc(OC)cc2)CC1 (stereo not drawn),4.91%
2,CC(=O)Nc1ccc(NC(=O)C2CCCN2C(=O)NC2CCCCC2)cc1 (stereo not drawn),12.5%
3,N#Cc1ccc(CSc2nnc3ccccn23)cc1,-0.562%
4,Cc1ccc(NC(=O)CSc2nnc(-c3ccco3)o2)cc1,2.91%
5,Oc1ccccc1N1CCN(c2nc(-c3cccs3)nc3ccccc23)CC1,5.52%
6,CC(C)[C@H]1C(=O)Nc2ccccc2N1C(=O)N[C@@H](Cc1ccccc1)C(=O)N[C@@H](Cc1ccccc1)C(=O)O,5.66%
7,CCOC(=O)C1(CCc2ccccc2)CCN(Cc2c(O)cccc2OC)CC1,-95.1%
8,NC(=O)c1nsc(C(=O)N(Cc2ccco2)C(C(=O)NCc2ccc(F)cc2)c2ccc(O)cc2)c1N (stereo not drawn),-43.8%
9,COc1ccc(NC(=O)CSCC(=O)N(C)CC(=O)Nc2ccc(Cl)c(C(F)(F)F)c2)cc1,-68.6%
10,COC(=O)c1ccc(CSc2ccc3nnc(-c4ccc(OC)c(OC)c4)n3n2)o1,-15.1%
11,CCN1C(=O)/C(=C/c2cccs2)N(C)C1=S,-7.99%
12,COc1ccc(/C=N/NC(=O)CCC(=O)Nc2ccc(Br)cc2)c(OC)c1,5.6%
13,CCOC(CNC(=O)c1ccc2c(c1)ncn2-c1ccccc1OC)OCC,2.14%
14,O=C(Cn1cccc1C(=O)c1ccccc1)NCCCc1ccccc1,-8.33%
15,COc1ccc(Cl)cc1S(=O)(=O)N1CCCC(C(=O)N2CCOCC2)C1 (stereo not drawn),-69.4%
16,CCN(CC)S(=O)(=O)c1ccc(NC(=O)Cc2cccs2)cc1,5.81%
17,COc1ccc(CCNCC(O)COc2c(C)cccc2C)cc1OC.O=C(O)C(=O)O (stereo not drawn),6.84%
18,O=C(Nc1cccc2c1CCCC2)C1CCCN(S(=O)(=O)c2cccc3nonc23)C1 (stereo not drawn),-1.23%
19,Cc1ccc(-c2nnn(CC(=O)N(Cc3ccco3)C(C(=O)NC(C)(C)C)c3cccs3)n2)o1 (stereo not drawn),-19.2%
20,CC(C)(C)n1nc2c(c1NC(=O)COc1ccc(Cl)cc1)CS(=O)(=O)C2,-46.5%
21,CN(C)c1ccc(/C=N/NC(=O)C2CC2c2ccccc2)cc1 (stereo not drawn),-74.9%

row,SMILES,"hERG current change (%, negative = inhibition) at 10uM"
1,CC(=O)NNC(=O)CSc1nnc(-c2ccccc2)c(-c2ccccc2)n1,19.4%
2,COC(=O)C1=C(c2ccc(F)cc2OCc2ccccc2)C[C@@H]2CC[C@H]1N2C(=O)NCc1ccc(OC)c(OC)c1,-2.13%
3,O=C(Cc1ccc(Cl)cc1)Nc1ccc(N2CCCC2)cc1,17.3%
4,CC(OC(=O)CC1CC2CCC1C2)C(=O)Nc1ccc(C(N)=O)cc1 (stereo not drawn),-16%
5,CCOC(=O)N1CCN(S(=O)(=O)c2ccc(C(=O)N(CCN(CC)CC)c3nc4c(C)cccc4s3)cc2)CC1.Cl,-24.3%
6,CCN(CC)S(=O)(=O)c1ccc2c(c1)N(CC(=O)N(CCc1ccncc1)C(C)C)C(=O)CO2,-53.3%
7,CCCCCOc1ccc(CSc2ncn[nH]2)cc1,-17.4%
8,NC(N)=Nc1nc(-c2ccccc2)c2ccccc2n1,-40.1%
9,COc1ccc(-c2[nH]ncc2CN2CCN(c3ccc(F)cc3)CC2)cc1,-45.7%
10,CS(=O)(=O)N1N=C(c2ccccc2)CC1c1ccc2c(c1)OCO2 (stereo not drawn),13.9%
11,CCC(C)[C@H](NC(=O)OC(C)(C)C)C(=O)N/N=C/c1ccc2nccnc2c1 (stereo partly drawn),-13.8%
12,NC(=O)CC(NC(=O)c1ccccc1)c1ccc(N2CCC(Cc3ccccc3)CC2)c([N+](=O)[O-])c1 (stereo not drawn),4.44%
13,CCNc1c(NCC)c(=O)c1=O,15.2%
14,O=C(CN1CCN(c2ccccc2)CC1)Nc1cccc(C(F)(F)F)c1,2%
15,Cc1ccccc1OCCC(=O)OCC(=O)NCCc1ccccc1,-0.876%
16,CC/C(=C/c1sc2ccccc2[n+]1CC)SC.COS(=O)(=O)[O-],0.104%
17,O=C(O)c1cccc(CSc2nnc(-c3ccc(Cl)cc3)o2)c1,12.5%
18,Cc1ccc(C(=O)N/C(=C\c2cccs2)C(=O)NCc2cccnc2)cc1,-58%
19,CCOC(=O)C1=C(c2ccccc2)NC(N)=NC1c1ccc(OCc2ccc(Cl)cc2)c(OC)c1 (stereo not drawn),-36.8%
20,COc1ccc2occ(C(=O)c3coc4ccc(O)c(CN(C)C)c34)c2c1.Cl,-72.1%
21,CCCCCn1c(C)c2c(OCC)cccc(=O)c2c1C,-69%

row,SMILES,"hERG current change (%, negative = inhibition) at 10uM"
1,Cc1ccsc1C(=O)C1CCCN(Cc2cn(C)nc2-c2ccccc2)C1 (stereo not drawn),-32.1%
2,Cc1nc2ccccc2c2oc(C(=O)N3CCN(C(=O)c4ccco4)CC3)cc12,-46.7%
3,COc1ccccc1Nc1nc(N)nc(CN2CC(C)CC(C)C2)n1 (stereo not drawn),-73.8%
4,Cl.OC(CN1C2=NCCCN2c2ccccc21)c1ccc2c(c1)OCO2 (stereo not drawn),-70.2%
5,O=S(=O)(Nc1ccc(O)cc1)c1cccc2cccnc12,10.2%
6,CC(=O)Nc1ccccc1OC(=O)N(C)C,2.41%
7,COc1ccc(OCCn2ccnc2C)cc1.O=C(O)C(=O)O,-0.197%
8,CC1CCCN(C(=O)c2ccc(OC3CCN(CCc4ccccc4)CC3)cc2)C1 (stereo not drawn),-58.1%
9,COC(=O)CSc1nnc(CNc2ccc(F)cc2)o1,14.5%
10,CSc1ccccc1OCc1cc(C(=O)N2CCC(Oc3cccnc3)CC2)no1,-37.4%
11,COc1ccc(COCC(O)CN2CCCCC2)cc1OC.Cl (stereo not drawn),16.6%
12,O=C(N/C(=C\c1ccc(F)cc1)C(=O)N1CCOCC1)c1ccccc1,-32%
13,COC(=O)c1ccc(CSc2ccc3nnc(-c4ccc(F)cc4)n3n2)o1,-29.1%
14,CC(=O)N1N=C(c2ccc(C)cc2)CC1c1ccc2c(c1)OCO2 (stereo not drawn),-30.1%
15,CCCCNc1cc(C)nc(NCc2ccccc2)n1,-59%
16,COc1cc2c(cc1OC)CN(CC(=O)Nc1ccc(C#N)cc1)CC2,-63.1%
17,CCN(CC)CCCN(Cc1cc2cc3c(cc2[nH]c1=O)OCO3)C(=O)Nc1ccccc1OC,-10.6%
18,O=C(O)c1ccccc1-c1ccccc1C(=O)Nc1ccc2c(c1)[nH]c(=O)c1ccccc12,24.5%

# From paper PMC4336329 (PLoS ONE, 2015)
